Data as given in paper PMC5540273 (PLoS ONE, 2017).

Tested on: MKNK2
Details: concentration: 1 μM, replicates: in singlicate; n = 1
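Further: KINOMEscan kinase panel screen.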

SMILES	%Inh [%]
CN1CCN(Cc2ccc(NC(=O)Nc3ccc(N(C)c4ccnc(Nc5ccc(CS(C)(=O)=O)cc5)n4)cc3)cc2)CC1.Cl [GW827654]	100
COc1ccc(C)c(Nc2ccnc(Nc3ccc(-c4cnc[nH]4)cc3)n2)c1.Cl [GW784041]	0
Cc1ccc(NC(=O)c2ccnc(N3CCCCC3)c2)cc1-c1ccc(C(=O)NCC2CC2)cc1 [GW775610]	33
CC(C)NCC(Cc1ccccc1)NC(=O)c1cc(Br)c(-c2ccnc3[nH]ccc23)s1.Cl.Cl (stereo not drawn) [GSK1383281]	90.5
N#Cc1cnc2cc(-c3cnc(CNCCN4CCOCC4)s3)ccc2c1Nc1ccc(Oc2ccccc2)cc1 [GW664114]	6
O=C1NC(=O)C(c2ccccc2Cl)=C1Nc1cccc(Cl)c1 [SB-342409]	18
COc1cc(Nc2ccnc3cc(-c4ccncc4)ccc23)cc(OC)c1OC.Cl [GW494610]	14
O=C(Nc1n[nH]c2nc(-c3cccc(O)c3)ccc12)C1CC1 [SB-711805]	26
COC(=O)Nc1nc2ccc(Oc3ccc(NC(=O)Nc4cc(C(F)(F)F)ccc4F)cc3)cc2[nH]1.Cl [GW654607]	94.9
Cc1ccc(O)cc1Nc1ccnc2ccc(C(C)(C)C)cc12 [GW856805]	30
O=C(Nc1n[nH]c2nc(-c3ccccc3)ccc12)C1CC1 [SB-708999]	1
Fc1cc(Cl)ccc1Nc1ccnc2cc(-c3ccc(CN4CCOCC4)o3)ccc12 [GW560109]	77
Cc1ccc(Nc2ccnc(Nc3ccc(C)c(F)c3)n2)cc1O.Cl [GW582868]	7
COc1ccc(NC(=O)c2ccoc2)cc1-c1ccc(C(=O)NCC2CC2)cc1 [GW810437]	13
Cn1cc(-c2cnc(N)c3c(-c4ccc5c(c4)CCN5C(=O)Cc4ccccc4)csc23)cn1 [GSK2593074]	0
Cc1ccc(NC(=O)c2ccc(Cl)c(Cl)c2)cc1-c1ccc(C(=O)Nc2ccncc2)cc1 [GSK1398460]	0
Cl.O=C(Nc1ccc(Oc2ccc3[nH]c(NC(=O)c4ccco4)nc3c2)cc1)Nc1cc(C(F)(F)F)ccc1F [GW683134]	93.5

SMILES	%Inh [%]
Nc1ncc(-c2cn[nH]c2)c2scc(-c3ccc4c(c3)CCN4C(=O)Cc3ccccc3)c12 [GSK2593067]	11
O=C(O)C(F)(F)F.O=c1[nH]ccc2nc(N[C@@H]3CCNC3)nc(Nc3ccc4c(c3)S(=O)(=O)CC4)c12 [GSK2181306]	24
COc1ccc(C2=C(Nc3cccc(O)c3)C(=O)NC2=O)cc1 [SB-390766]	17
CSc1ccc(NC2=C(c3ccc(Cl)cc3)C(=O)NC2=O)cc1 [SB-317658]	0
Cc1cccc(Nc2nc(N[C@H]3CCCC[C@H]3N)ncc2C(N)=O)c1.Cl [GSK986310]	17
NCCC(NC(=O)c1cc(Br)c(-c2ccnc3[nH]ccc23)s1)c1ccccc1.O=C(O)C(F)(F)F.O=C(O)C(F)(F)F (stereo not drawn) [GSK1307810]	93.9
CN(c1ccc(NC(=O)Nc2cccc(Cl)c2)cc1)c1ccnc(N)n1.Cl [GW830707]	95.6
Fc1cc(Cl)ccc1Nc1ccnc2cc(-c3ccc(CN4CCSCC4)o3)ccc12 [GW560106]	45
Cn1cc(-c2ccc3c(c2)CCN3C(=O)Cc2cc(F)cc(F)c2F)c2c(N)ncnc21 [GSK2634140]	1
CCn1cnc2c(NCc3ccccc3)ncnc21 [SKF-96418]	0
COC(=O)Nc1nc2ccc(Oc3ccc(CC(=O)Nc4cc(C(F)(F)F)ccc4F)cc3)cc2[nH]1 [GW680903]	3
Cl.Cl.NCC(NC(=O)c1cc(-c2cccnc2)c(-c2ccnc3[nH]ccc23)s1)c1ccccc1 (stereo not drawn) [GSK1323434]	56
CN(c1ccc(NC(=O)N2CCN(CCCN3CCOCC3)CC2)cc1)c1ccnc(Nc2ccc(CS(C)(=O)=O)cc2)n1.Cl [GW830899]	0
COc1cccc(-c2nc(-c3ccccc3)[nH]c2-c2ccncc2)c1 [SB-610250]	5
Cl.Cl.NC(CNC(=O)c1cc(Br)c(-c2ccnc3[nH]ccc23)s1)c1ccccc1 (stereo not drawn) [GSK1322949]	99.9
O=C(Nc1n[nH]c2cc(-c3cccs3)ccc12)C1CC1 [SB-731284]	28
